This is part of a sample that, as a whole, favours compounds with a hit. Of some 83,000 tested, about 20% had one in any assay.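 Growth was measured after 48 h exposure to one concentration of compound in 96-well plates. Values under 10 count as active.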 Values without a mark were called inactive. Activity calls are given as the source filed them.

This assay concerns MDA-MB-468 breast. The assay can be described thus: NCI-60 one-dose screen, 48 h (100 = growth as untreated, 0 = no growth, -100 = all killed). The following applies: 10 µM unless noted.
As for `COC[C@]12CC[C@@H](C)[C@H](C)[C@H]1C1=CC[C@@H]3[C@@]4(C)CCCNC(C)(C)[C@@H]4CC[C@@]3(C)[C@]1(C)CC2`, the growth is -6.6% (active).
Then `CNC(=O)c1ccccc1Nc1nc(Nc2cc(OC)c(OC)c(OC)c2)ncc1Br`, with -46.6% (active).
Turning to `O=C(NS(=O)(=O)c1ccccc1)n1cc(-c2ccncc2)c(-c2cc(O)cc(Cl)c2)n1`, the growth is 98.4%.
To `COc1cccc(-c2nn(-c3ccccc3)cc2-c2ccnc(NCCCNS(=O)(=O)c3ccccc3)c2)c1` belongs 8.98% (active).
Then `O=C(/C=C\c1ccc(OCCCCCC[P+](c2ccccc2)(c2ccccc2)c2ccccc2)cc1)c1ccc2c(c1)OCCO2`, with -38.6% (active).
Then `O=C1OCC2=C1C(c1cccc(F)c1)c1cc3c(cc1N2CCO)OCO3` (stereo not drawn), with 8.27% (active); and `O=C(/C=C/c1c(Cl)nc2sccn12)c1ccc(F)c(F)c1`, with 35.4%; and `O=C(Nc1cccnc1Nc1ccc(Cl)cc1)c1cn(Cc2cccc(Oc3ccccc3)c2)nn1`, with 63.3%.
For `CCn1cc(C(=O)NN=C2CCCCCC2)c(=O)c2ccc(C)nc21`, the growth is 85.9%.
As to `O=C1C(Br)=C(c2ccccc2)C(=O)C(Br)=C1c1ccccc1`, the growth was 92%.
Then `C/C(=N\N=C(/C)c1cccc([N+](=O)[O-])c1)c1cccc([N+](=O)[O-])c1`, with 86.1%; and `CCOC(=O)C(C)C(C)(O)c1ccccc1` (stereo not drawn), with 96.3%; and `Nc1nc(N)c2c(n1)NC(c1ccc(C(F)(F)F)cc1)CC(c1ccc(Nc3nc(NCCO)nc(Nc4ccc(Cl)cc4)n3)cc1)=N2` (stereo not drawn), with -84.7% (active).

(Values after PubChem BioAssay (NCI).)
